DT40 TDP1 no CPT = qHTS for Inhibitors of human tyrosyl-DNA phosphodiesterase 1 (TDP1): qHTS in cells in absence of CPT. DT40 Tdp1-/- hTDP1 cells, no CPT, ATP luminescence, 48 h. Potency, µM (titrated, usually from 46.2 µM), actives largely listed as inhibitors. 15% of 420,000 active. AID 686978, 2013; further: nearly all actives have a fitted effect of over 55% in size
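Readout: luminescence from CellTiter-Glo after 30 min in the dark at RT. Cells: DT40 Tdp1-/- with stable hTDP1, 400/well. Exposure: compounds alone, ≥48 hr, 37 °C.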
HepG2 tox = counter-screen for TGF-b inhibitors: cytotoxicity in HepG2 cells; HepG2 CAGA-GFP viability, ATP luminescence, 18 h; Potency, µM (highest dose often 46.1 µM), usual class: cytotoxic; 0.76% of 410,000 active
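CellTiter-Glo luminescence gave cytotoxicity after 18 hours at 37 degrees C. The cells were HepG2 CAGA-GFP in 1% FBS DMEM, stimulated with 500 pg/mL TGF-beta after compound addition. %Activity was normalised to no-cell wells (complete cell-killing) and DMSO (no toxicity), and curves were fitted and classified.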
HT1080-NT tox = kills 2HG-producing HT-1080-NT fibrosarcoma cells | HT-1080-NT fibrosarcoma viability, CellTiter-Glo ATP luminescence, 48 h | Potency, µM (doses to about 46.1 µM), actives largely listed as cytotoxic | 1.6% of 360,000 active;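 further: NT is the 2HG producing partner of a matched IDH1 knockdown line; nearly all actives have a fitted effect of over 55% in size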
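HT-1080-NT; 750 cells/well; 5% FBS RPMI; 48 h compound, 37 degrees C; CellTiter-Glo luminescence; curve fitting and curve-class assignment.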
TGFb SMAD3 inh = inhibitors of TGF-b signaling; HepG2 CAGA-GFP TGF-b/SMAD3 reporter, GFP fluorescence, 18 h; TGF-beta stimulated, 500 pg/mL final; Potency, µM (titrated, usually from 46.1 µM), most hits filed as inhibitors; 1.2% of 410,000 active; further: nearly all actives have a fitted effect of over 65% in size
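Per well, imaged GFP fluorescence of HEPG2 CAGA-GFP cells gives the signal; cells get compound, then TGF-beta (500 pg/mL final), 18 h at 37 degrees C; %Activity versus -TGF-beta and +DMSO controls.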
HT1080 IDH1KD tx = HT-1080 IDH1 knockdown cell toxicity (counter line); 2% of 360,000 active; HT-1080 IDH1 knockdown viability, ATP luminescence, 48 h; AID 686971; Potency, µM (series often up to 46.1 µM), actives largely listed as cytotoxic
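IDH1KD HT-1080 cells, 750/well, RPMI + 5% FBS; compound pinned after 2 h settling; 48 h, 37 °C; CellTiter-Glo luminescence; % activity normalised to DMSO and no-cell wells; curves fitted, classed by r2 and efficacy.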
TDP1 cell CPT = growth inhibition of DT40 Tdp1-/-;hTDP1 cells with camptothecin (screen for TDP1 inhibitors) | Potency, µM (titrated, usually from 46.2 µM), hits mostly inhibitors | 12% of 420,000 active | chicken DT40 Tdp1-/-;hTDP1 cells + 20 nM CPT, ATP luminescence, 48 h; further: nearly all actives have a fitted effect of over 55% in size
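Chicken DT40 Tdp1-/- cells stably complemented with human TDP1 were seeded at 400 cells/well in medium containing 20 nM camptothecin, exposed to pin-transferred compounds, and grown at 37 °C for at least 48 hr. Viability was read as ATP luminescence.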
A number is an active result; 0 = inactive; ? = inconclusive; - = no result shown; ! = a repeat was not active. A selection: hits, their analogues and other compounds. The true share with any hit is near 17%. The call rests on the fitted dose curve; in most records, active means well fitted curve in the direction sought with a large enough effect; inconclusive means small, poorly fitted or top-dose-only effect, or another doubt; inactive means no such curve, though single readings can be large; an effect the other way counts as inactive or inconclusive.

SMILES	DT40 TDP1 no CPT	HepG2 tox	HT1080-NT tox	TGFb SMAD3 inh	HT1080 IDH1KD tx	TDP1 cell CPT
CC(C)[N+](C)(C)CC(O)CN(c1ccccc1)c1ccccc1 (configuration not stated)	0	0	0	0	0	?
COC1CC2C=C(C)C=CC=CC(=O)NC(c3ccccc3)CC=CCCC(O)CC(=O)C2=C1O (configuration not stated)	0.517µM	0	1.84µM	?	1.64µM	0.461µM
CC(=O)O[C@H]1C[C@H](O[C@H]2[C@@H](O)C[C@H](O[C@H]3[C@@H](O)C[C@H](OC4CC[C@@]5(C)[C@H](CC[C@@H]6[C@@H]5CC[C@]5(C)[C@@H](C7=CC(=O)OC7)CC[C@]65O)C4)O[C@@H]3C)O[C@@H]2C)O[C@H](C)[C@H]1O[C@@H]1O[C@H](CO)[C@@H](O)[C@H](O)[C@H]1O (some centres not stated)	0.299µM	-	-	-	-	0.335µM
CC(=O)Nc1ccc(S(=O)(=O)N2Cc3ccccc3-n3nncc3C2)cc1	14.6µM	0	0	0	0	14.6µM
CCOC(=O)c1nc2ccccc2c(=O)n1-c1ccc(C)cc1C	10.3µM	0	0	0	0	8.2µM
COC(=O)[C@]1(C)N[C@H](CN(C)S(=O)(=O)c2ccc(-c3ccccc3)cc2)[C@@H]2C(=O)N(Cc3ccccc3)C(=O)[C@@H]21	?	0	0	0	0	?
Cn1cc(C(=O)Cc2ccccc2)c2ccccc21	?	0	0	0	0	16.4µM
c1cnc(N2CC3(CCNCC3)C2)nc1	0	-	-	-	-	0
Cc1cc(C)cc(NC(=S)NC2CC3CCC(C2)N3Cc2ccco2)c1 (configuration not stated)	16.4µM	0	0	0	0	?
COc1ccccc1N1CCN(C(=O)CCC(=O)Nc2nnc(CC(C)C)s2)CC1	0	0	0	0	0	?
Cc1ccc(S(=O)(=O)N2Cc3ccccc3-n3nncc3C2)cc1	?	0	0	0	0	?
CCCCn1c(=O)c(C(=O)NCc2ccccc2)c(O)c2ccccc21	16.4µM	0	0	0	0	?
CCCCCn1c(=O)c(C(=O)NC(C)c2ccccc2)c(O)c2ccccc21 (configuration not stated)	20.6µM	0	0	0	0	?
Cc1cc(C(=O)NP(=O)(N2CCOCC2)N2CCOCC2)c(C)n1C1CC1	0	0	0	0	0	0
CCS(=O)(=O)Nc1cccc(C(=C2CCCCC2)c2cnc[nH]2)c1	20.6µM	0	0	0	0	?
COc1cc(OC)c(OC)cc1C=O	?	0	0	0	0	0
CCCCn1c(=O)c(C(=O)Nc2ccccc2)c(O)c2ccccc21	4.11µM	0	0	0	0	3.66µM
Cc1ccccc1-n1c(/C=C/c2ccc(N(C)C)cc2)nc2ccccc2c1=O	13µM	0	-	0	-	16.4µM
CC1=NN=C(c2ccc(N)cc2)c2cc3c(cc2C1)OCO3	26.6µM	0	0	0	0	29.9µM
O=C1NC(=O)C(=Cc2c(Cl)cccc2Cl)C(=O)N1	13µM	0	0	?	0	11.6µM

Source: PubChem BioAssay (National Center for Advancing Translational Sciences (NCATS))
